Results published in PubChem BioAssay (NCI).
This is part of a sample that, as a whole, favours compounds with a hit. Of some 83,000 tested, about 20% had one in any assay.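 96-well plates, one dose, 48 hours. Percent growth reported; active if below 10.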 A number with no mark means an inactive call. Calls of active or inactive are those of the source.

system: HL-60(TB) leukemia; experiment: NCI-60 one-dose screen, 48 h (100 = growth as untreated, 0 = no growth, -100 = all killed); settings: 10 µM unless noted

| Compound | growth |
| --- | --- |
| CCOc1ccc(Cc2nccc3cc(OCC)c(OCC)cc23)cc1OCC | 10.5% |
| CC(C)(C)[Si](C)(C)OC1[C@@H](COC(=O)NC(=O)CCl)O[C@@H](n2cnc3c(N)ncnc32)[C@H]1O[Si](C)(C)C(C)(C)C (stereo partly drawn) | -48.3% (active) |
| CN1C2CCC1/C(=C\c1ccc(F)cc1)C(=O)/C2=C/c1ccc(F)cc1 | 12.1% |
| CN1C(=O)CN2CCc3ccccc3C2c2cc(Cl)ccc21 (stereo not drawn) | 86.8% |
| CC(C)=NNC(N)=S | 84.7% |
| CN1CCN(c2ccc(Nc3ncc(C(N)=O)c(NCCCNC(=O)C4CCC4)n3)cc2)CC1 | -36.3% (active) |
| C=C(C)[C@@H]1CC[C@]2(C)[C@H](CC(=O)N[C@H]3[C@@H]4C[C@](C)(C(=O)OC)CC[C@]4(C)CC[C@]32C)[C@@]1(C)CCC#N | 83.1% |
| O=c1c2sc3ncc(Cl)cc3c2nnn1-c1cccc(Cl)c1 | 91.8% |
| O=C(Nc1ccc(Cl)cc1F)c1cc(Cl)ccc1O | -48% (active) |
| Cc1ccc(CC#N)cc1C | 116% |
| COc1cc2nc3sc(C(=O)Nc4ccc(C(=O)OC(C)C)cc4)c(C(=O)Nc4ccc(Cl)cc4C)n3c(=O)c2cc1OC | 90.2% |
| O=C(Nc1ccccc1Cl)c1ccc(NC2=C(Cl)C(=O)N(C3CCCCC3)C2=O)cc1 | -36.7% [30 µM] (active) |
| CC(C)[C@@]12C[C@@H](OC(=O)COC(=O)c3ccccc3)[C@@](C)(O1)[C@@H]1CC[C@@H](C)[C@H]1[C@@H]2OC(=O)/C=C/c1ccccc1 | 94.5% |
